Measured values taken from PubChem BioAssay (NCI).
Where “and” joins values, the source holds several entries; their conditions need not be identical. Identical values can stand only once. About 79,000 compounds went through this panel and 15% of them were active in at least one assay; those are over-represented in the sample as a whole. Calls of active or inactive are those of the source. Rule as the data show it: active = growth inhibition above about 70%; inactive = the rest. Where a SMILES comes first, the peptide text is derived from it. The star is where a group is joined. Cbz = O=C(OCc1ccccc1)*

Assays:
[1] = NCI Yeast Anticancer Drug Screen. Data for the rad50 strain (AID 155);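 also: 0% = growth of vehicle-only cultures of the same strain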; details: S. cerevisiae rad50 strain growth inhibition, hits give high values; at 50.0 µM unless noted
Summary of the method: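 Compounds were tested on a yeast strain with an engineered DNA damage repair alteration; the reported value is growth inhibition normalised to vehicle treatment.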

[2] = NCI Yeast Anticancer Drug Screen. Data for the mec2-1 strain (AID 157); details: S. cerevisiae mec2-1 strain, hits give high values; at 50.0 µM unless noted
Summary of the method: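 Using mec2-1 yeast: add compound, measure growth, express inhibition versus vehicle-treated cultures.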

[3] = NCI Yeast Anticancer Drug Screen. Data for the sgs1 mgt1 strain (AID 161);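 also: 0% = growth of cultures given vehicle only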; details: S. cerevisiae sgs1 mgt1 strain, hits give high values; at 50.0 µM unless noted
Summary of the method: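 Growth of a repair-deficient yeast mutant was monitored after compound treatment and expressed as inhibition relative to vehicle-treated cultures.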

[4] = NCI Yeast Anticancer Drug Screen. Data for the cln2 rad14 strain (AID 165);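 also: 0% = growth equal to vehicle treated cultures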; details: S. cerevisiae cln2 rad14 strain, hits give high values; at 50.0 µM unless noted
Summary of the method: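 Yeast strain cln2 rad14, bearing defects in cell cycle control and DNA repair, serves as the test system; values reflect growth inhibition compared with vehicle.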

[5] = NCI Yeast Anticancer Drug Screen. Data for the bub3 strain (AID 167); details: S. cerevisiae bub3 mutant strain, hits give high values; at 50.0 µM unless noted
Summary of the method: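 Growth of a checkpoint-deficient yeast mutant is measured after compound exposure. Values represent inhibition relative to vehicle.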

[6] = NCI Yeast Anticancer Drug Screen. Data for the mlh1 rad18 strain (AID 175); details: S. cerevisiae mlh1 rad18 strain growth inhibition, hits give high values; at 50.0 µM unless noted
Summary of the method: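 Steps: expose repair-defective yeast to compound; measure growth; express inhibition against vehicle-treated controls.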

Structure (SMILES) | growth inhibition [1] | growth inhibition [2] | growth inhibition [3] | growth inhibition [4] | growth inhibition [5] | growth inhibition [6]
CN(C)CCNC(=O)Cn1ccc(=O)c2ccc([N+](=O)[O-])cc21 | 11.9% (inactive) | 6.55% (inactive) | 20.6% (inactive) | 20.8% (inactive) | -5.85% (inactive) | -39.5% (inactive)
CC(Br)CCCBr (configuration not stated) | -19.1% (inactive) | -5.65% (inactive) | -21.1% (inactive) | -22.4% (inactive) | -4.5% (inactive) | -13.8% (inactive)
CCCCCCCC/C=C\CCCCCCCC(=O)NN | -7.85% (inactive) | 0.15% (inactive) | -4.25% (inactive) | -76% (inactive) | -2.7% (inactive) | -12.8% (inactive)
C/C(=N/NC(N)=S)c1c(C)[nH]c2ccccc12 | 3.1% (inactive) | 10.2% (inactive) | -7.7% (inactive) | -78.8% (inactive) | -45% (inactive) | 0.95% (inactive)
CCCOC(=O)c1ccc([N+](=O)[O-])cc1 | 16.4% (inactive) | 4.2% (inactive) | 14.2% (inactive) | 8.75% (inactive) | -16.7% (inactive) | -23.1% (inactive)
COc1ccc(/C=C/C(=O)c2sc(Nc3ccc([N+](=O)[O-])cc3)nc2C)cc1 | 39.2% (inactive) | 7.45% (inactive) | 5.35% (inactive) | 36.8% (inactive) | 27.5% (inactive) | 46.4% (inactive)
O=C1CSC2=NCCN12 | 14.8% (inactive) and 22.8% (inactive) | -3.6% (inactive) and -15.3% (inactive) | -5.25% (inactive) and 6.8% (inactive) | 1.5% (inactive) and 3.2% (inactive) | 1.55% (inactive) and -11.9% (inactive) | 21.3% (inactive) and 18.8% (inactive)
CC(=O)CC/C=C(\C)CC(C)C | 17.4% (inactive) | 11.6% (inactive) | 2.85% (inactive) | 13.6% (inactive) | 9.8% (inactive) | 10.1% (inactive)
CC(=O)C[N+](C)(C)C | -12.9% (inactive) | -17.1% (inactive) | -14.8% (inactive) | -7.45% (inactive) | -20.8% (inactive) | 12.7% (inactive)
NS(=O)(=O)c1ccc(N=Nc2ncccc2O)cc1 | 19.4% (inactive) | 3.4% (inactive) | -12.3% (inactive) | -30.6% (inactive) | -44% (inactive) | 20.6% (inactive)
Cc1cccc(CO)c1NC(=O)NCCCl | -0.4% (inactive) | -12.2% (inactive) | -4.55% (inactive) | -32.2% (inactive) | -17.9% (inactive) | 3.25% (inactive)
Cc1ccc(C(=O)/C=C/c2cccc3ccccc23)cc1 | 16.1% (inactive) | 3.65% (inactive) | 21.5% (inactive) | 4.25% (inactive) | 9.95% (inactive) | 3.95% (inactive)
C/C(CC(=O)Nc1cc(C)ccc1C)=N\NC(=O)c1ccncc1 | 11.8% (inactive) | -0.4% (inactive) | 10.7% (inactive) | 22.7% (inactive) | -0.75% (inactive) | 1.15% (inactive)
N#CCNC(=O)Cc1ccccc1 | 10.2% (inactive) | -10.2% (inactive) | -10.2% (inactive) | -12.4% (inactive) | -30.3% (inactive) | -4.7% (inactive)
CCOC(=O)CCC(NC(=O)C(Cc1ccccc1)NC(=O)OCc1ccccc1)C(=O)OCC (stereo not drawn) (Cbz-Phe-Glu(OEt)-OEt; configuration not given here) | 3.9% (inactive) | -2.9% (inactive) | -0.2% (inactive) | -6.25% (inactive) | -7.85% (inactive) | -59.4% (inactive)
CCOC(=O)c1cnc2sc3ccc4ccccc4c3n2c1=O | 51.9% (inactive) | 23.4% (inactive) | 61% (inactive) | 36.1% (inactive) | 51.3% (inactive) | 60.7% (inactive)
COc1ccc(NC(=O)C(C)Oc2ccc(OCC3CCCCC3)cc2)cc1 (configuration not stated) | -22.9% (inactive) | -40.5% (inactive) | -42% (inactive) | -26.1% (inactive) | -56.9% (inactive) | -29.6% (inactive)
ON=C(c1ccccn1)c1ccccn1 | 11.1% (inactive) | -7.6% (inactive) | 7.05% (inactive) | 4.35% (inactive) | -8.25% (inactive) | 3.8% (inactive)
CC(C)CC(=O)/C=C\c1ccco1 | -15.2% (inactive) | -33.5% (inactive) | 1.05% (inactive) | 1.3% (inactive) | -10.5% (inactive) | -7.45% (inactive)
Cc1c2c(c(O)c3sccc13)C(C)(C)OC2=O | -3.75% (inactive) | -1.8% (inactive) | -9.6% (inactive) | -59% (inactive) | -26.4% (inactive) | -3.1% (inactive)
CCOC(OCC)N1C(=O)C2(C(OCC)OCC)CC3C(OC(=O)N3N)c3cccc1c32 (configuration not stated) | -16.4% (inactive) | 4.15% (inactive) | -7.45% (inactive) | -8.95% (inactive) | -4.75% (inactive) | -4.4% (inactive)

Structure (SMILES) | growth inhibition [1] | growth inhibition [2] | growth inhibition [3] | growth inhibition [4] | growth inhibition [5] | growth inhibition [6]
C[N+](C)(C)CCc1ccc(Cl)cc1 | 10.2% (inactive) | 7.45% (inactive) | 9.7% (inactive) | -3.7% (inactive) | -0.05% (inactive) | 21.8% (inactive)
CCCSc1ncnc2nc[nH]c12 | 23.6% (inactive) | -1% (inactive) | 9.7% (inactive) | -15.1% (inactive) | -13.7% (inactive) | 16.9% (inactive)
CCOC(=O)C(C)(c1[nH]c2ccccc2c1C)c1[nH]c2ccccc2c1C | -0.55% (inactive) | -6.2% (inactive) | -14.2% (inactive) | -1.4% (inactive) | -14.6% (inactive) | -5.7% (inactive)
O=c1[nH]c(=O)n(C2CC(O)C(CO)O2)cc1C#Cc1c(F)c(F)c(F)c(F)c1F (configuration not stated) | -17.2% (inactive) | -11.7% (inactive) | -16.4% (inactive) | 11.8% (inactive) | -13.8% (inactive) | 2.2% (inactive)
CS(=O)(=O)OCCN(CCOS(C)(=O)=O)c1ccc(C=Nc2ccc(C(=O)O)c(O)c2)cc1 | 84.3% (active) | 84.5% (active) | 79.5% (active) | 78.7% (active) | 19.8% (inactive) | 94% (active)
CN(N=O)C(=O)NCCCCCNC(=O)N(C)N=O | 7.6% (inactive) | 12.8% (inactive) | 14.1% (inactive) | -132% (inactive) | 10.5% (inactive) | -4.85% (inactive)
O=C(O)/C=C1\NC(=O)NC1=O | 16.1% (inactive) | -5.1% (inactive) | 11.8% (inactive) | 6.1% (inactive) | 5.75% (inactive) | 33% (inactive)
CC(C)(C)C(=O)NC(OC(NC(=O)C(C)(C)C)C(=O)C(C)(C)C)C(=O)C(C)(C)C (configuration not stated) | 4.05% (inactive) | 6.25% (inactive) | -21.4% (inactive) | -0.6% (inactive) | -0.1% (inactive) | 21% (inactive)
ClCCN1CCOC1=Nc1ccc2c(c1)CCCC2 | -21.2% (inactive) | -16.9% (inactive) | 2.6% (inactive) | 4.4% (inactive) | -7.25% (inactive) | -49.2% (inactive)
COc1ccc2nc3cc([N+](=O)[O-])ccc3c(NCCCN(CCO)CCO)c2c1 | -6.7% (inactive) | -1.75% (inactive) | 6.9% (inactive) | 1.75% (inactive) | 7.75% (inactive) | 2.6% (inactive)
C1=C(c2ccccc2)N(C2CCCCC2)C(c2ccccc2)=CN1Cc1ccccc1 | 45% (inactive) | 31.9% (inactive) | 69.5% (inactive) | 42% (inactive) | 50.1% (inactive) | 70.8% (active)
O=C1CSC(c2c[nH]c3ccccc23)N1c1ccc(Cl)cc1 (configuration not stated) | -33.9% (inactive) | -25.5% (inactive) | -46.2% (inactive) | -3.55% (inactive) | -28.9% (inactive) | -30.4% (inactive)
COC(=O)C(Cc1ccccc1)C(=O)C(CC(=O)OC(C)(C)C)NC(=O)OC(C)(C)C (configuration not stated) | 14.7% (inactive) | 1.15% (inactive) | 17% (inactive) | 10.8% (inactive) | 22.1% (inactive) | -27.5% (inactive)
COc1cc(C)cc(C(=O)O)c1 | -1.85% (inactive) | -3.5% (inactive) | 7.3% (inactive) | -52.4% (inactive) | -10% (inactive) | -2.7% (inactive)
CC(CCC#CC(=O)O)OC1CCCCO1 (configuration not stated) | -14.9% (inactive) | -33% (inactive) | -2.05% (inactive) | 2.95% (inactive) | -15.1% (inactive) | -14.2% (inactive)
Nc1ncc(C(=O)O)s1 | -17.3% (inactive) | -4.6% (inactive) | -23.1% (inactive) | 7.35% (inactive) | 3.35% (inactive) | -4.8% (inactive)
COc1ccc(-c2cc(=O)c3c(O)c(OC)c(O)cc3o2)cc1O | 24.8% (inactive) | 14.9% (inactive) | 37.5% (inactive) | 22.9% (inactive) | 37.5% (inactive) | 17.1% (inactive)
N=c1ccccn1C(=O)C1=Cc2cc(Cl)cc(Cl)c2OC1 | -15.6% (inactive) | 0.75% (inactive) | -1.85% (inactive) | -25.8% (inactive) | 7.65% (inactive) | -2.25% (inactive)
O=C1c2c(Br)sc(Br)c2C(NC(=O)C(F)(F)F)C1O (configuration not stated) | 10.3% (inactive) | 18.3% (inactive) | -12.3% (inactive) | -11% (inactive) | 3.95% (inactive) | -27.4% (inactive)
COC(=O)CC(C)N(c1ccc(Cl)c(Cl)c1)S(=O)(=O)c1ccc(C)cc1 (configuration not stated) | 37.9% (inactive) | -0.15% (inactive) | 4.1% (inactive) | -19.1% (inactive) | -6.05% (inactive) | 11.1% (inactive)
CC(=O)OCc1c(COC(C)=O)c(-c2ccc(Cl)cc2)n2c1CCC2 | 34% (inactive) | 16.6% (inactive) | 19.3% (inactive) | -18.1% (inactive) | 9.6% (inactive) | 23.9% (inactive)
